# Hit rate of the full screen: of about 300,000 compounds, about 2,500 (0.83%) were called active. Rule as the data show it: active = inhibition above about 60%; inconclusive = no clear call, values can overlap the other calls; inactive = below that. This excerpt belongs to a sample that is enriched for actives.
# Experiment: 5' untranslated region of α-synuclein, MLPCN primary screen (AID 1813);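 also: H4 neuroglioblastoma cells stably carrying SNCA 5'UTR luciferase fusion; 0% = DMSO wells and 100% = positive control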
# Conditions: alpha-synuclein 5'UTR reporter, inhibitor activity; stronger effect = higher value; tested at 7.5 µM
row,SMILES,inhibition
1,CN(C)c1ccc(C(CNC(=O)c2ccc(F)cc2)c2c[nH]c3ccccc23)cc1 (stereo unspecified),4.86% (inactive)
2,CN(CC(=O)O)S(=O)(=O)c1ccc2oc3ccccc3c2c1,-11.7% (inactive)
3,Cc1ccc(Cl)cc1NC(=O)c1ccccn1,-44% (inactive)
4,CSc1nc2ccc(S(=O)(=O)N3CCc4ccccc43)cc2s1,1.39% (inactive)
5,CCOC(=O)c1c(C)[nH]c(C)c1S(=O)(=O)N(C)CC(=O)Nc1ccccc1C,23% (inactive)
6,Cc1csc(NC(=O)c2ccc(C)s2)n1,-174% (inactive)
7,CCN(CC)CCOc1ccc2c(c1)C(=NNC(=O)c1ccccn1)c1cc(OCCN(CC)CC)ccc1-2,109% (active)
8,CCOc1cccc(OCCCOc2cccc3cccnc23)c1,5.95% (inactive)
9,Cc1ccc2[nH]c(=O)c(CN(C)S(=O)(=O)c3cccc4nonc34)cc2c1,-5.89% (inactive)
10,CCOc1ccc(CC(=O)NCCS(=O)(=O)N2CCN(c3ccccc3)CC2)cc1,13.9% (inactive)
11,CCC1CO/C(=C(\C(=C(Cl)Cl)N2CCOCC2)[N+](=O)[O-])N1 (stereo unspecified),-4.02% (inactive)
12,CC(C)(C)c1ccc(Oc2ccc(N)cc2)cc1,112% (active)
13,CCOC(=O)c1ccccc1C(=O)N1CCOCCOCCOCC1,7.43% (inactive)
14,COCCC(=O)N1CCC(Oc2ccc(C(=O)NCc3ccon3)cc2)CC1,-4.68% (inactive)
15,CCOc1ccccc1NC(=O)Cc1cccs1,19.4% (inactive)
16,COc1ccc(/C=C/C(=O)Nc2ccc(C)cc2)cc1S(=O)(=O)N1CCOCC1,-60% (inactive)
17,Cc1cc(C)n(-c2c(F)c(F)c(COC(=O)c3ccccc3)c(F)c2F)n1,6.91% (inactive)
18,CC[C@]1(O)C[C@@H]2CN(CCc3c([nH]c4ccccc34)[C@@](C(=O)OC)(c3cc4c(cc3OC)N(C)[C@H]3[C@@](O)(C(=O)OC)[C@H](OC(C)=O)[C@]5(CC)C=CCN6CC[C@]43[C@@H]65)C2)C1,77.2% (active)
19,O=C1CCCN2N=C(SCC(=O)Nc3ccc(Br)cc3)SC2=N1,10.7% (inactive)
20,Cc1ccc(/C=C2\CCn3c2nc2cc(C(=O)O)ccc2c3=O)c(C)c1,-20% (inactive)
21,Cc1nc(-c2nnc(SCC(=O)Nc3cc(C(F)(F)F)cc(C(F)(F)F)c3)n2C)cs1,15.6% (inactive)

row,SMILES,inhibition
1,O=C(O)c1cc2c(cc1NC(=O)c1c(F)cccc1Cl)OCCCO2,23.8% (inactive)
2,CCN(CC(=O)Nc1c(F)cccc1F)C(=O)c1ccc(S(=O)(=O)N2CCCCC2)cc1,6.51% (inactive)
3,Cc1ccc(CSCCNC(=O)CN(c2ccc(F)cc2)S(C)(=O)=O)cc1,14.7% (inactive)
4,CCCOc1ccc(C(=O)C(CCC(CNCC)C(=O)c2ccc(OCCC)cc2)CNCC)cc1 (stereo unspecified),107% (active)
5,COc1ccc(CN(C)C(C)C(=O)NC2CCCc3ccccc32)cc1 (stereo unspecified),8.59% (inactive)
6,Cc1oc2c(F)c(F)c(F)c(F)c2c1S(=O)(=O)Nc1cccc(C(F)(F)F)c1,17.3% (inactive)
7,COc1ccc(Cc2nnc(N/N=C/c3ccccc3O)[nH]c2=O)cc1OC,91.4% (active)
8,O=C(N[C@@H](Cc1ccccc1)C(=O)OCc1ccccc1)c1nc[nH]c1C(=O)NC1CCNCC1,-8.61% (inactive)
9,O=C(c1ccc(OC2CCN(C/C=C/c3ccc(F)cc3)CC2)cc1)N1CCCCC1,-17.6% (inactive)
10,COC(=O)c1ccc(NS(=O)(=O)c2cc3c4c(c2)C(C)C(=O)N4CCC3)cc1 (stereo unspecified),8.87% (inactive)
11,COC(=O)CN1C(=O)N/C(=C/c2ccc(OC)c(C)c2OC)C1=O,-8.7% (inactive)
12,CC(C)[C@H](NC(=O)N1CCn2c1nc1ccccc12)C(=O)NC1CC1,-11.1% (inactive)
13,CC(C)CNC(=O)COC(=O)c1ccccc1OCC(=O)Nc1ccc(Br)cc1,1.89% (inactive)
14,O=C1CCC([N+](=O)[O-])C(c2ccccc2Br)N1 (stereo unspecified),0.315% (inactive)
15,O=C(CN1C(=O)c2ccccc2S1(=O)=O)NC1CCCCC1,6.72% (inactive)
16,O=C1CCCc2c1[nH]c1ccc(Br)cc21,89% (active)
17,O=c1[nH]c(NCCO)nnc1Cc1ccc(Cl)cc1,6.74% (inactive)
18,CC1CN/C(=C\C(=O)c2ccc(Br)cc2)C(=O)N1 (stereo unspecified),62% (active)
19,COc1cc2ccccc2cc1C(=O)Nc1nc(C)c(C(C)=O)s1,-106% (inactive)
20,COc1ccccc1N=Cc1c(O)c2ccccc2oc1=O,3.79% (inactive)
21,OCCCNc1nccc(-c2cc(Nc3cccc(Cl)c3)ncn2)n1,73.3% (active)

row,SMILES,inhibition
1,CC(NC(=O)c1cccc2ccccc12)c1ccc2c(c1)CCCC2 (stereo unspecified),5.38% (inactive)
2,CC(=O)c1c(C)[nH]c(C(=O)COC(=O)c2cccc(S(=O)(=O)N(C)c3ccccc3)c2)c1C,-1.07% (inactive)
3,Cc1ccc(-c2nc(-c3ccncc3)no2)c(C)c1,-108% (inactive)
4,CN(C)c1nc(N)nc(CSc2ccccn2)n1,-19.1% (inactive)
5,COc1ccc(CN2CCC(n3nccc3NC(=O)CCCc3ccccc3)CC2)cc1C,23.5% (inactive)
6,CC1=NN(/C(=N\c2nnc(C)s2)Nc2ccccc2)[C@H](c2ccc(C)cc2)S1,-19.5% (inactive)
7,C/C(=N\NC(=O)CC(C)C)c1c(C(F)(F)F)[nH]n(-c2nc3ccccc3s2)c1=O,-51.5% (inactive)
8,CC(C)CN(C(=O)c1ccc2c(c1)OCO2)C1CCS(=O)(=O)C1 (stereo unspecified),-8.68% (inactive)
9,c1c2c(cc3sc(N4CCCCC4)nc13)OCCO2,107% (active)
10,CN(CC(=O)NCc1ccncc1)S(=O)(=O)c1ccc(Br)cc1,-15.9% (inactive)
11,O=C(O)C1CCCCC1C(=O)N1CCN(S(=O)(=O)c2ccc(F)cc2)CC1 (stereo unspecified),-5.32% (inactive)
12,O=C(c1ccc(F)cc1)N1CCC(n2nnc3ccccc32)CC1,6.11% (inactive)
13,C(=N\Nc1ccc2ccccc2n1)/c1ccc2c(c1)OCO2,88.2% (active)
14,Cc1cc(NC(=O)C(C)N2C(=O)c3ccccc3S2(=O)=O)no1 (stereo unspecified),-18.2% (inactive)
15,COc1cc(SC)ccc1C(=O)Nc1cc(C)ccn1,-8.42% (inactive)
16,CCCCCc1ccc(-c2ccc(OCC)cc2)nc1,79.7% (active)
17,CC(Sc1nnc(COc2ccccc2)n1-c1ccccc1)C(=O)O (stereo unspecified),-1.97% (inactive)
18,N#C/C(=C\c1cccnc1)C(=O)Nc1ccc(SC(F)F)cc1,1.4% (inactive)
19,Cc1nc2ccccc2c(=O)n1-c1ccc(F)c(NC(=O)c2cccs2)c1,9.3% (inactive)

# From PubChem BioAssay AID1813 (Broad Institute, 2009)
